PubChem BioAssay (EPA / NIEHS)
Active and inactive are the calls of the source. The calls were made as follows: active = hit-call score of the fitted dose curve at least 0.9, where 1 is the maximum; inactive = score below 0.9.

Experiment: ATG_CRE_CIS: Attagene CIS-FACTORIAL HepG2 Assay for human cAMP Responsive Element (CRE) binding protein 3 (AID 2282926)
Conditions: HepG2 CRE cis-reporter, Attagene multiplexed mRNA; actives raise or lower the signal
Protocol: ATG_CIS is a cell-based, multiplexed-readout assay that uses HepG2, a human liver cell line, with measurements taken at 24 hours after chemical dosing in a 24-well plate.ATG_CRE_CIS is one of 52 assay component(s) measured or calculated from the ATG_CIS assay. It is designed to make measurements of mRNA induction, a form of inducible reporter, as detected with fluorescence intensity signals by Reverse transcription polymerase chain reaction (RT-PCR) and Capillary electrophoresis technology.Data from the assay component ATG_CRE_CIS was analyzed into 1 assay endpoint. This assay endpoint, ATG_CRE_CIS, was analyzed with bidirectional fitting relative to DMSO as the negative control and baseline of activity. Using a type of inducible reporter, measures of mRNA for gain or loss-of-signal activity can be used to understand the reporter gene at the transcription factor-level as they relate to the gene CREB3. Furthermore, this assay endpoint can be referred to as a primary readout, because this assay has produced multiple assay endpoints where this one serves a reporter gene function. To generalize the intended target to other relatable targets, this assay endpoint is annotated to the dna binding intended target family, where the subfamily is basic leucine zipper.
Human liver HepG2 cells are transiently transfected with multiple reporter transcription units (MRTUs) in 6-well plates using FuGene 6 reagent (Roche; 3 ml FuGene/1 mg DNA). The MRTU constructs are regulated by a cis-regulating element (promoter). […] A major difference between the CIS and TRANS system is that in CIS activities of endogenous TFs are measured, whereas the TRANS assay evaluates changes in activities of exogenous, chimeric NR-Gal4 proteins. […] At the end of 24 hour incubation, total RNA was isolated using TriZol reagent (Invitrogen). The isolated RNA is then reverse-transcribed using oligo(dT) primer and Mo-MLV reverse transcriptase (Invitrogen) with DNAse I (Ambion) treatment for 30 min. The one-tenth of the produced cDNA was amplified by PCR using Taq DNA polymerase (Invitrogen) and two reporter sequence-specific primers. The PCR products were fluorescently labeled by primer extension with 6-arboxyfluorescein (6-FAM) 5'-labeled reporter sequence-specific primer (2 min at 95 C, 20 s at 68 C and 10 min at 72 C) and these products were digested with 5U of HpaI (New England Biolabs) for 2h at 37 C. The fragments were purified using Qiaquick PCR columns (Qiagen), analyzed on an ABI 3130xL genetic analyzer (Applied Biosystems) with peak positions identified by using a set of X-rhodamine (ROX)-labeled MapMarker1000 molecular weight standards (BioVentures). The raw capillary electrophoresis data was processed using Attagraph software (Attagene).
In the case of CCCCC(CC)COC(=O)c1ccc(C(=O)OCC(CC)CCCC)c(C(=O)OCC(CC)CCCC)c1 (stereo not given), the outcome is reported as “inactive”.
For CC(C)COC(=O)c1ccccc1C(=O)OCC(C)C, the AC50 was 59.3 µM (active).
For CC(C)(C)C(O)(CCc1ccc(Cl)cc1)Cn1cncn1 (stereo not given), the outcome was “inactive”.
In the case of CC(C)(C)OOC(C)(C)CCC(C)(C)OOC(C)(C)C, the outcome is reported as “inactive”.
In the case of COc1cc(C=O)cc2c1[C@H](COC(N)=O)[C@]1(OC(C)=O)ON2C[C@H]2[C@@H]1N2C(C)=O, the AC50 is reported as 33.4 µM (active).
With Clc1ccc(C(c2ccc(Cl)cc2)C(Cl)(Cl)Cl)cc1 the outcome was “inactive”.
In the case of ClC1=C(Cl)[C@]2(Cl)[C@H]3[C@H]([C@@H]4C=C[C@H]3C4)[C@@]1(Cl)C2(Cl)Cl, the outcome is reported as “inactive”.
For Oc1ccc2ccc3cccc4ccc1c2c34, the outcome was “inactive”.
For Clc1ccc(Cl)c(Cl)c1, the outcome was “inactive”.
In the case of [As]#[In], the outcome is reported as “inactive”.
For COC(=O)Nc1nc2ccccc2[nH]1, the outcome was “inactive”.
In the case of Nc1ccc(Oc2ccc(N)cc2)cc1, the outcome is reported as “inactive”.
With C1=Cc2cccc3cccc1c23 the outcome was “inactive”.
For COC(=O)c1ccccc1N, the outcome was “inactive”.
In the case of CN(C)[C@@H]1C(=O)C(C(N)=O)=C(O)[C@@]2(O)C(=O)C3=C(O)c4c(O)cccc4[C@@](C)(O)[C@H]3C[C@@H]12, the outcome is reported as “inactive”.
For CN(C)c1ccc(C(=O)c2ccc(N(C)C)cc2)cc1, the outcome was “inactive”.
For O=C1CCCO1, the outcome was “inactive”.
With CCCSC(=O)N(CCC)CCC the outcome was “inactive”.
In the case of ClC1=C(Cl)C2(Cl)C3C(Cl)C=CC3C1(Cl)C2(Cl)Cl (stereo not given), the outcome is reported as “inactive”.
For c1ccc2c(c1)-c1cccc3cccc-2c13, the outcome was “inactive”.
For CNC(=O)Oc1cccc2c1OC(C)(C)C2, the outcome was “inactive”.
With Cn1cc(-c2ccccc2)c(=O)c(-c2cccc(C(F)(F)F)c2)c1 the AC50 was 79.1 µM (active).
For N#CC(Br)Br, the outcome was “inactive”.
For CCOc1cccc(C2(N3CCN(c4ccccc4)CC3)CCC(C)CC2)c1 (stereo not given), the outcome was “inactive”.
With O=Cc1ccco1 the outcome was “inactive”.
With Nc1ccc(Cl)cc1N the outcome was “inactive”.
With CCCCCCCCCCCCCN1CC(C)OC(C)C1 (stereo not given) the outcome was “inactive”.
For O=C(O)C1C2CCC(O2)C1C(=O)O (stereo not given), the AC50 was 80.7 µM (active).
In the case of C[N+](C)(C)CC1CO1 (stereo not given), the outcome is reported as “inactive”.
With CS(=O)(=O)NC(=O)c1cc(Oc2ccc(C(F)(F)F)cc2Cl)ccc1[N+](=O)[O-] the outcome was “inactive”.
With CCN(CC)N=O the outcome was “inactive”.
For O=[N+]([O-])C(Br)(CO)CO, the AC50 was 170 µM (active).
With OCCCl the outcome was “inactive”.
In the case of C=CCc1ccc2c(c1)OCO2, the outcome is reported as “inactive”.
With Oc1ccccc1Cl the outcome was “inactive”.
For CCC[CH2][Sn]([Cl])([CH2]CCC)[CH2]CCC, the outcome was “inactive”.
In the case of CCN(CC)CCO, the outcome is reported as “inactive”.
For c1ccc(C2CO2)cc1 (stereo not given), the outcome was “inactive”.
In the case of ClCCOCCCl, the outcome is reported as “inactive”.
With CN(C)C(=O)Nc1ccc(Cl)cc1 the outcome was “inactive”.
